Compound activity (PubChem BioAssay)
Hits are enriched below; roughly 0.45% of the tested compounds scored in any of these assays.
LGR2 inh = inhibitors of bursicon-induced Drosophila LGR2 receptor cAMP signaling | HEK293 LGR2, CRE-luciferase, bursicon-stimulated, 4 h | 380,000 tested, 0.35% active | AID 720647 | inhibition, % at 9.99 µM;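 active = drop in luminescence signal, shown as inhibition above about 50% in the replicate tests, limit read from the data, passing the limit was not always enough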;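 note: agonist challenge used bursicon conditioned medium at about half maximal strength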
NCOA2 inhibitor = human SRC2 (NCOA2) inhibition | Q15596 | HEK293 GAL4-SRC2 luciferase reporter, luminescence | inhibition, % at 9 µM | 370,000 tested, 0.17% active;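 active = inhibition above the mean inhibition of all tested compounds plus 3 SD, set per campaign, cut at about 52% in these data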
SRC1 inh = inhibitors of human steroid receptor coactivator 1 (SRC1); Q15788; HEK293 GAL4-SRC1 luciferase reporter, luminescence; inhibition, % at 3.6 µM; 360,000 tested, 0.12% active; AID 588354;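 active = inhibition above the campaign mean plus 3 SD, with each screening campaign given its own cutoff, cut at about 60% in these data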
SRC3 inh = human NCOA3 inhibition; HEK293 GAL4-SRC3 luciferase reporter, luminescence; inhibition, % at 3.6 µM; 360,000 tested, 0.17% active; AID 588352;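 active = inhibition above a per-campaign cutoff, the mean of all compounds plus 3 SD, cut at about 60% in these data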;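 note: higher means less SRC3-driven luciferase light from the GAL4 reporter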
NR5A2 inv ag = NR5A2 inverse agonism in reporter assay | inhibition, % at 3.6 µM | O00482 | 360,000 tested, 0.13% active | HEK293T StAR-luciferase reporter, LRH-1 transfected, 24 h;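 active = inhibition above the mean inhibition of all tested compounds plus 3 SD, cut at about 73% in these data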
Of the large screens only hits and unclear results are named; the others gave an inactive call.

Cc1cc(/C(N)=N/OC(=O)c2cccc(Cl)c2)no1	none
COc1ccc(C(CC(=O)c2ccc(C)cc2)C(C#N)C#N)cc1OC (stereo unspecified)	LGR2 inh 53
C[C@@H]1CN([C@H](C)CO)C(=O)c2cccc(NC(=O)c3nc4ccccc4s3)c2O[C@H]1CN(C)C(=O)Nc1cccc2ccccc12	none (no result: NCOA2 inhibitor, SRC1 inh, SRC3 inh, NR5A2 inv ag)
Oc1ccccc1N=N/C(=N/Nc1ccccc1O)c1ccccc1	none (no result: LGR2 inh)
Cc1cc(C(=O)CSc2nc3ccccc3[nH]2)c(C)n1CC1CCCO1 (stereo unspecified)	NCOA2 inhibitor 63, SRC3 inh 73 (no result: LGR2 inh)
NC(=O)c1cc([N+](=O)[O-])ccc1NCc1ccc(N)cc1	NCOA2 inhibitor 73
CC(=O)Cn1ncc(Br)c(Br)c1=O	LGR2 inh 106
CCCCCCCCCCn1c2c(c(=N)c3c1CCC3)CCC2	SRC1 inh 70, SRC3 inh 79, NR5A2 inv ag 96 (no result: LGR2 inh)
CCCC(=O)N1CC2(C1)CN(C(=O)C1CCCCC1)[C@@H](CO)c1[nH]c3cc(OC)ccc3c12	none (no result: NCOA2 inhibitor, SRC1 inh, SRC3 inh, NR5A2 inv ag)
O=[N+]([O-])c1ccc(C[n+]2cccc3c4ccccc4ccc32)cc1	none
N/C(=N\OC(=O)c1cccs1)c1ccc(Cl)cc1	none
COc1ccc(/C(N)=N/OC(=O)c2cccs2)cc1	LGR2 inh 70
N/C(=N\OC(=O)c1cccc(Br)c1)c1ccccn1	LGR2 inh 77
COc1cccc(/C=N/Nc2ncnc3c2ncn3Cc2ccccc2)c1O	SRC3 inh 67, NR5A2 inv ag 91
O=C(Nc1ccccc1)N[C@@H]1CC[C@H](CCn2cc(-c3ccccc3F)nn2)O[C@H]1CO	none (no result: NCOA2 inhibitor, SRC1 inh, SRC3 inh, NR5A2 inv ag)
Cc1cc(C(=O)COC(=O)c2ccco2)c(C)n1Cc1ccco1	LGR2 inh 91
CCC1=C(CC2NCCc3ccccc32)CC2c3cc(OC)c(OC)cc3CCN2C1 (stereo unspecified)	LGR2 inh 70, NCOA2 inhibitor 55, SRC1 inh 73, SRC3 inh 82, NR5A2 inv ag 88
Cn1cc(C(=O)N/N=C/c2c(O)ccc3ccccc23)ccc1=O	SRC3 inh 62
CN1c2ccc(C#Cc3cccnc3)cc2[C@H]2[C@H](CCN2S(=O)(=O)c2ccc(F)cc2)[C@H]1CO	none (no result: NCOA2 inhibitor, SRC1 inh, SRC3 inh, NR5A2 inv ag)
Cc1c(CCC(=O)N[C@@H](CCCNC(N)=O)C(=O)O)c(=O)oc2cc3oc4c(c3cc12)CCCC4	NCOA2 inhibitor 68
CO[C@H]1CN(C)C(=O)c2cc(NC(=O)C3CC3)ccc2OC[C@H](C)N(CC2CCOCC2)C[C@H]1C	none (no result: NCOA2 inhibitor, SRC1 inh, SRC3 inh, NR5A2 inv ag)
O=C(N/N=C/c1cc(Br)ccc1O)c1ccncc1	SRC3 inh 70
CCCNC(=O)N1CC(=O)N2[C@H](CO)[C@@H](c3ccc(C#Cc4cccc(F)c4)cc3)[C@H]2C1	none (no result: NCOA2 inhibitor, SRC1 inh, SRC3 inh, NR5A2 inv ag)
COc1ccc2c3c([nH]c2c1)[C@H](CO)N(S(C)(=O)=O)CC31CCN(CC2CC2)CC1	none (no result: NCOA2 inhibitor, SRC1 inh, SRC3 inh, NR5A2 inv ag)
O=c1oc(/C=C/c2ccc([N+](=O)[O-])s2)nc2ccccc12	none (no result: LGR2 inh, NCOA2 inhibitor)
O=C(CCCN1C(=O)/C(=C/c2ccccc2Cl)SC1=S)NCCCN1CCOCC1	NCOA2 inhibitor 79
CO[C@@H]1CN(C)C(=O)c2ccc(NC(C)=O)cc2OC[C@@H](C)NC[C@@H]1C	none (no result: NCOA2 inhibitor, SRC1 inh, SRC3 inh, NR5A2 inv ag)
C[C@H](CO)N1C[C@H](C)[C@H](CN(C)C(=O)Nc2ccc(F)cc2)Oc2cc(-c3ccc(F)cc3)ccc2S1(=O)=O	none (no result: NCOA2 inhibitor, SRC1 inh, SRC3 inh, NR5A2 inv ag)
COc1cc2c(cc1OC)CN1CCc3cc(OC)c(OC)cc3C1C2 (stereo unspecified)	none
CCCCCCCCCCCCCCCC[n+]1cccc2ccccc21	SRC3 inh 62
CC(=O)Nc1cccc(-c2cc(NC(C)=O)c3ncc(-c4ccc(F)cc4)n3c2)c1	NCOA2 inhibitor 54
CC(=O)Oc1ccccc1/C=C/c1nc2ccccc2c(=O)o1	LGR2 inh 65
COc1ccc(-c2cc(C(=O)N3CCOCC3)no2)cc1	LGR2 inh 53
NC(=S)NN=Cc1nccc2ccccc12	SRC1 inh 79, SRC3 inh 79, NR5A2 inv ag 78
C=C1C(=O)OC2C1CCC(C)=C1C(=O)C3OC3(C)C12 (stereo unspecified)	LGR2 inh 99
N/C(=N\OC(=O)c1ccc(Cl)c([N+](=O)[O-])c1)c1ccccn1	none
Cc1ccc(C(=O)O/N=C(\N)c2ccccn2)c(C)c1	LGR2 inh 101, NCOA2 inhibitor 77, SRC3 inh 70
O=C(CCCN1C(=O)/C(=C/c2ccccc2Cl)SC1=S)N1CCCC1	none
O=C(NN=Cc1c(O)ccc2ccccc12)c1ccncc1	SRC3 inh 75, NR5A2 inv ag 91 (no result: LGR2 inh)
CCn1c2c(c(=N)c3c1CCC3)CCCC2	none
Cc1occc1C(=O)N/N=C/c1c(O)ccc2ccccc12	none
Cn1nnnc1N=N/C(=N/Nc1ccccc1)c1ccccc1	SRC1 inh 76, SRC3 inh 81
FC(F)(F)c1cccc(CC2CN(Cc3ccccc3)Cc3ccccc3N2c2cc(Cl)cc(Cl)c2)c1 (stereo unspecified)	LGR2 inh 102
CCCC(=O)N1CC2(CN[C@@H](CO)c3c2c2ccc(OC)cc2n3C)C1	none (no result: NCOA2 inhibitor, SRC1 inh, SRC3 inh, NR5A2 inv ag)
COc1ccc2c3c(n(C)c2c1)[C@H](CO)N(C(C)=O)CC31CCN(C(=O)C2CC2)CC1	none (no result: NCOA2 inhibitor, SRC1 inh, SRC3 inh, NR5A2 inv ag)
Cc1c(CCC(=O)NCCCC(=O)O)c(=O)oc2cc3oc4c(c3cc12)CCCC4	NCOA2 inhibitor 63
Cc1cc(C(=O)CSc2ccc(F)cc2)cc(C)c1OC(=S)N(C)C	SRC1 inh 63 (no result: LGR2 inh)
N/C(=N\OC(=O)c1cccc(Cl)c1)c1ccccn1	LGR2 inh 73
O=C(N/N=C\c1c(O)ccc2ccccc12)c1ccc(O)cc1	none
Cn1nccc1C(=O)N/N=C/c1c(O)ccc2ccccc12	SRC1 inh 68, SRC3 inh 73, NR5A2 inv ag 90
O=C(N/N=C\c1c(O)ccc2ccccc12)c1cncc(Br)c1	SRC3 inh 69
N/C(=N\OC(=O)c1ccccc1Cl)c1ccccn1	LGR2 inh 95
C[C@H](CO)N1C[C@H](C)[C@@H](CN(C)S(=O)(=O)c2cccs2)OCCCC[C@H](C)Oc2ccc(NC(=O)CCCN(C)C)cc2C1=O	none (no result: NCOA2 inhibitor, SRC1 inh, SRC3 inh, NR5A2 inv ag)
CC(=O)N(C)c1ccc(N=Nc2c(C)[nH]n(-c3ccccc3)c2=O)cc1	none
O=C(C[C@@H]1CC[C@@H]2[C@H](COC[C@@H](O)CN2C(=O)c2cnccn2)O1)N1CCN(c2ccccc2)CC1	none (no result: NCOA2 inhibitor, SRC1 inh, SRC3 inh, NR5A2 inv ag)
COc1ccc(NC(=O)Nc2ccc3c(c2)[C@@H]2C[C@H](CC(=O)N[C@@H](C)c4ccccc4)O[C@H](CO)[C@@H]2O3)cc1	none (no result: NCOA2 inhibitor, SRC1 inh, SRC3 inh, NR5A2 inv ag)
CCCNC(=O)[C@H]1[C@H](CO)[C@H]2Cn3c(ccc(-c4cccnc4)c3=O)[C@H]2N1Cc1cocn1	none (no result: NCOA2 inhibitor, SRC1 inh, SRC3 inh, NR5A2 inv ag)
N/C(=N\OC(=O)c1ccc(Cl)c(Cl)c1)c1ccccn1	LGR2 inh 68
